Records with an inconclusive call do not appear. Calls of active or inactive are those of the source. Unless noted, calls follow the shape of the dose curve; as a rule, active = well fitted curve in the direction sought with a large enough effect; inconclusive = small, poorly fitted or top-dose-only effect, or another doubt; inactive = no such curve, though single readings can be large; an effect the other way counts as inactive or inconclusive.
Experiments:
[1] = target: Cytochrome P450 1A2 (Homo sapiens) (UniProt P05177); assay: p450-cyp1a2 (AID 410; calls by dose curve; also: potency is read from the fitted curve at half-maximal effect;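 as to activity change, negative = inhibition: -100% = full effect of reference inhibitor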)
Sequence of Cytochrome P450 1A2 (Homo sapiens) (P05177 whole entry, looked up): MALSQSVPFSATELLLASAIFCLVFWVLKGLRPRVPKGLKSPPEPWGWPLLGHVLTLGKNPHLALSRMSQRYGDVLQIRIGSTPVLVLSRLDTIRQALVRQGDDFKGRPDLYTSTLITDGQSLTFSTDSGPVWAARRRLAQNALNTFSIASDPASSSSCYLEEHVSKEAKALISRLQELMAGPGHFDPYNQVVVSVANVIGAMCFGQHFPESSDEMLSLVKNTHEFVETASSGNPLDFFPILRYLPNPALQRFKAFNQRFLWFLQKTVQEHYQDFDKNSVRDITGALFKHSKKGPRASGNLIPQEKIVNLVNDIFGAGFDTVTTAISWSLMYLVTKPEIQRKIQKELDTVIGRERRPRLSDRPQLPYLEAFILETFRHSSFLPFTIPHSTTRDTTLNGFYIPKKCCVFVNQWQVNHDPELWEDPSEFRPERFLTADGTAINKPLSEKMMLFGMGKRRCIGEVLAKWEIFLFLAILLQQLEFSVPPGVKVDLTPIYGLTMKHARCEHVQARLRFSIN
In short: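 Human CYP1A2 (20nM) demethylated Luciferin-ME at its Km (100uM) in 100mM KPO4. After 10 min compound preincubation, NADPH regeneration ran the reaction 60 min at room temperature. Luciferin was read by luminescence, normalized to 57 uM furafylline.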

[2] = target: Glucocorticoid receptor (Homo sapiens) (UniProt P04150); assay: GR-GFP Redistribution (AID 450;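 active = compounds whose dose series gives a full or clear partial fitted curve of increased nuclear translocation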; also: potency is read from the fitted curve at half-maximal effect); conditions: U2OS GR-GFP nuclear translocation, laser cytometry, 2 h
Sequence of Glucocorticoid receptor (Homo sapiens) (P04150 whole entry, looked up, the tested form may be a part): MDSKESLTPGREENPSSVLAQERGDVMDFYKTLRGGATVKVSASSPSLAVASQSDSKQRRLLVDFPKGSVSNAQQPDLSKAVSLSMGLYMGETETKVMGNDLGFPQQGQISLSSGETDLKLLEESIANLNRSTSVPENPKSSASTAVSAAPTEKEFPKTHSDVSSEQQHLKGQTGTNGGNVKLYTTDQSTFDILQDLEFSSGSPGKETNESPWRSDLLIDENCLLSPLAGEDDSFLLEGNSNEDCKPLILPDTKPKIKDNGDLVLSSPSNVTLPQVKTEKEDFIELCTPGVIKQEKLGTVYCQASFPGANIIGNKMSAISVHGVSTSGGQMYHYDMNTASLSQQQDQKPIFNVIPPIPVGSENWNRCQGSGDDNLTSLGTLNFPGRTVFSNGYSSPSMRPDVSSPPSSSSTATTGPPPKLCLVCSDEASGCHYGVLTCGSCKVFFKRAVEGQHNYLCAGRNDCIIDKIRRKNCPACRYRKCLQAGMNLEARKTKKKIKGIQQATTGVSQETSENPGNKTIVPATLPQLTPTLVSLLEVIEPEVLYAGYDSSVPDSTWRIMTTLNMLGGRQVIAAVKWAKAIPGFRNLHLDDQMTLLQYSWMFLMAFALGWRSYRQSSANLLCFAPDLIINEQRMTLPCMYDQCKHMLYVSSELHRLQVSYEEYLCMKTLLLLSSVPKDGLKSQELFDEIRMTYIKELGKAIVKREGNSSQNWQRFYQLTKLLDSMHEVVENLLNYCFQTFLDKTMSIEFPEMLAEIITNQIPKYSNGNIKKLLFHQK

[3] = target: Glucocorticoid receptor (Homo sapiens) (UniProt P04150); assay: GR-EFC Redistribution (AID 451; calls by dose curve; also: potency is read from the fitted curve at half-maximal effect); conditions: CHO-K1 GR-EFC translocation, beta-gal luminescence, 2 h
In short: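 Translocation of GR-ED fusion to nuclear EA restores b-gal, read by luminescence after 1 h room-temperature detection. Engineered CHO-K1 biosensor cells, 1,000/well, exposed 2 h at 37 C to titrations up to 46 uM final.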

[4] = target: Mitogen-activated protein kinase 10 (Mus musculus) (UniProt Q61831); assay: JNK3 AlphaScreen Assay (AID 530; active = well fitted curve in either direction with a large enough effect, not every such curve was filed as active;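 also: kinase came from lysate of stimulated human HepG2 cells; signal reports phosphorylation of biotinylated GST-cJun 1-79 at Ser73 with 10 µM ATP; % is scaled to controls: 0 for no effect and ±100 for the full control effect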)
In short: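 Room-temperature AlphaScreen kinase assay; pre-activated HepG2 lysate as JNK3 source, biotin-GST-cJun(1-79) substrate, 10 uM ATP, compound 15 min preincubation.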

[5] = target: 3',5'-cyclic-AMP phosphodiesterase 4B (Homo sapiens) (UniProt Q07343); assay: qHTS Assay for Inhibitors of PDE-IV (AID 607; active = well fitted activation curve with a large enough effect in the main read-out, with a control signal flat, not every such curve was filed as active; also: % of control where 0% means no effect)
Sequence of 3',5'-cyclic-AMP phosphodiesterase 4B (Homo sapiens) (Q07343 whole entry, looked up): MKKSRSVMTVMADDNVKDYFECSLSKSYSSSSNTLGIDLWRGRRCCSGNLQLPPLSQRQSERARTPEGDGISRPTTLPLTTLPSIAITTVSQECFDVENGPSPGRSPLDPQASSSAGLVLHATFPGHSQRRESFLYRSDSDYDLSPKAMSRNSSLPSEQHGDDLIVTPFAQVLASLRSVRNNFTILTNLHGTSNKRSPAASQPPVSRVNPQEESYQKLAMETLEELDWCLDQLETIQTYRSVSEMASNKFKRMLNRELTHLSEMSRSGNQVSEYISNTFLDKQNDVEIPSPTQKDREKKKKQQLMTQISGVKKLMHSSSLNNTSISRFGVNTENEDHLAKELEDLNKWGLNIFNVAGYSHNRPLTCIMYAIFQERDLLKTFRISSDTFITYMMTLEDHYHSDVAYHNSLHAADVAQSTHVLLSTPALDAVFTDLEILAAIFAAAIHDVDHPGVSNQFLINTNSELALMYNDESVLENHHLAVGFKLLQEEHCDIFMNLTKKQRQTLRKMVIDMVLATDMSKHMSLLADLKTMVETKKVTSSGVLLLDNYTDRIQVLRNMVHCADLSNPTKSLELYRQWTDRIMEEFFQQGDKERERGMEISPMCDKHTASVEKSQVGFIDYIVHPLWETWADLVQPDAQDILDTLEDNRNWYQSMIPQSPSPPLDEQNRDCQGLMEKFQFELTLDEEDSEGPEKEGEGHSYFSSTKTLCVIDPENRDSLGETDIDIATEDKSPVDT
In short: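 ACTOne HEK293 cells carry a modified cAMP-gated CNG channel and express endogenous PDE4; plated 1000 cells/well, compounds up to 22.9 uM final. Membrane-potential dye fluorescence (ex 535/em 590) was read; parental cells received 10 uM forskolin + 100 uM RO 20-1724.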

[6] = qHTS Assay for Lipid Storage Modulators (AID 1519; calls by dose curve); conditions: Drosophila S3 cells, BODIPY lipid droplet/cell ratio, laser cytometry, cells loaded with oleic acid; for activity change, negative = inhibition: at 57.5 µM (top of the series)
In short: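 Cells seeded at 5,000 per well were treated with compounds over a concentration series and loaded with oleic acid (400 uM, as added). Lipid droplet fluorescence (488 nm excitation, 500-530 nm channel) was read by laser-scanning cytometry and normalized to 20 uM Triacsin C.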

[7] = target: Ubiquitin carboxyl-terminal hydrolase 1 (Homo sapiens) (UniProt O94782); assay: Inhibitors of USP1/UAF1: Pilot qHTS (AID 504865); also: nearly all actives have a fitted effect of over 35% in size; also: potency is read from the fitted curve at half-maximal effect
In short: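 Enzyme-free wells gave the negative control, while test wells held 1nM USP1/UAF1 preincubated with compound for 15 min at room temperature. Ub-Rho at 150nM final started the reaction, and fluorescence at 480/540 nm was recorded kinetically.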

[8] = Primary qHTS for small molecule stabilizers of the endoplasmic reticulum resident proteome: Secreted ER Calcium Modulated Protein (SERCaMP) assay (AID 1508630); also: % is scaled to controls: 0 for no effect and ±100 for the full control effect
In short: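 GLuc-SERCaMP-expressing SH-SY5Y cells, pretreated 16 h with compound, are challenged with thapsigargin to empty ER calcium stores; after 4 h, coelenterazine is added directly to the medium and luminescence is imaged.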

[9] = target: Lysosomal acid glucosylceramidase (Homo sapiens) (UniProt P04062); assay: Glucocerebrosidase-p2 (AID 348; in the data active = potency below about 10 µM; also: potency is read from the fitted curve at half-maximal effect); conditions: purified GBA, blue fluorogenic substrate, 40 min
Sequence of Lysosomal acid glucosylceramidase (Homo sapiens) (P04062 whole entry, looked up): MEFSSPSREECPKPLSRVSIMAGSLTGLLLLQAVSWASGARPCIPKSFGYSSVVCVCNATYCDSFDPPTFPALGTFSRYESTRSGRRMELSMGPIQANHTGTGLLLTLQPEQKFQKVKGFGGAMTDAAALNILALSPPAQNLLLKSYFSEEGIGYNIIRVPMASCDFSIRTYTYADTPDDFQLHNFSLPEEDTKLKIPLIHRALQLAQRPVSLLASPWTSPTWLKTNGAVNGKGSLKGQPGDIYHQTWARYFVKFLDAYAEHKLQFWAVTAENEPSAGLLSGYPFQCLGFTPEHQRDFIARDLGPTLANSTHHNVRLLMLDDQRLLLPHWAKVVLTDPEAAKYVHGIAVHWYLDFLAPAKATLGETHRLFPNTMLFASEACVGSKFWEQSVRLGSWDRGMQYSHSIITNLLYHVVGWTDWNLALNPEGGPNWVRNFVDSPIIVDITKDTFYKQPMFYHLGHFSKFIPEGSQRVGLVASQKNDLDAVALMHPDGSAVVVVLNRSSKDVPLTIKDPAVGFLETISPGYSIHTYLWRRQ
In short: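 Compounds titrated from 0.6 nM upwards against 0.2 nM enzyme in pH 5.9 citric acid/KH2PO4, taurocholate, tween-20; blue fluorogenic substrate 80 uM, 40 min room temperature, stopped and read Ex 365/Em 440 for AC50.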

[10] = AP1 Signaling Pathway (AID 357; active = well fitted curve in either direction with a large enough effect, not every such curve was filed as active;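 also: ME-180 reporter cells stimulated with EGF at its EC50 level; % is scaled to controls: 0 for no effect and ±100 for the full control effect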); conditions: ME-180 AP-1-bla reporter, EGF-induced, beta-lactamase ratio, 5 h; at 7.69 µM (top of the series) unless noted
In short: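 Beta-lactamase reporter under AP-1 response element, ME-180 background. Stimulus: EC50 EGF. Compound exposure 5 h, 37 °C. Detection: CCF4, 2.5 h RT, 460/530 nm. Values: AC50 from titration.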

[11] = NFAT Signaling Pathway (AID 444; active = well fitted curve in either direction with a large enough effect, not every such curve was filed as active;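 also: carbachol stimulus at about its EC50 of 1 µM final; % is scaled to controls: 0 for no effect and ±100 for the full control effect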); conditions: Jurkat NFAT-bla M1, carbachol, beta-lactamase ratio, 5 h; at 7.69 µM (top of the series) unless noted
In short: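 Read-out: CCF4 FRET ratio (460 nm/530 nm) after 1 h RT dye loading, used for %activity and AC50 from titration series. Cells: Jurkat NFAT-β-lactamase/M1 line, treated with compound plus 1 uM carbachol for 5 h, 37 °C.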

[12] = Stat Signaling Pathway (AID 446; active = well fitted curve in either direction with a large enough effect, not every such curve was filed as active); conditions: ME-180 SIE beta-lactamase reporter, IL-6 stimulated, 5 h; at 7.69 µM (top of the series) unless noted
In short: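 ME-180 SIE-bla cells; overnight plating; cpd + IL-6 40 pM, 5 h, 37 C; LiveBLAzer 2.5 h RT; 460/530 nm emission ratio. Normalized to 300 pM IL-6 and 125 nM JAK inhibitor controls.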

[13] = target: Rap guanine nucleotide exchange factor 3 (Homo sapiens) (UniProt O95398); assay: Confirmatory qHTS for antagonist of cAMP-regulated guanine nucleotide exchange factor 3 (EPAC1) (AID 1645880);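 also: plate controls were DMSO only for no effect and full effect of the ATA control for full effect; nearly all actives have a fitted effect of over 55% in size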
Sequence of Rap guanine nucleotide exchange factor 3 (Homo sapiens) (O95398 whole entry, looked up): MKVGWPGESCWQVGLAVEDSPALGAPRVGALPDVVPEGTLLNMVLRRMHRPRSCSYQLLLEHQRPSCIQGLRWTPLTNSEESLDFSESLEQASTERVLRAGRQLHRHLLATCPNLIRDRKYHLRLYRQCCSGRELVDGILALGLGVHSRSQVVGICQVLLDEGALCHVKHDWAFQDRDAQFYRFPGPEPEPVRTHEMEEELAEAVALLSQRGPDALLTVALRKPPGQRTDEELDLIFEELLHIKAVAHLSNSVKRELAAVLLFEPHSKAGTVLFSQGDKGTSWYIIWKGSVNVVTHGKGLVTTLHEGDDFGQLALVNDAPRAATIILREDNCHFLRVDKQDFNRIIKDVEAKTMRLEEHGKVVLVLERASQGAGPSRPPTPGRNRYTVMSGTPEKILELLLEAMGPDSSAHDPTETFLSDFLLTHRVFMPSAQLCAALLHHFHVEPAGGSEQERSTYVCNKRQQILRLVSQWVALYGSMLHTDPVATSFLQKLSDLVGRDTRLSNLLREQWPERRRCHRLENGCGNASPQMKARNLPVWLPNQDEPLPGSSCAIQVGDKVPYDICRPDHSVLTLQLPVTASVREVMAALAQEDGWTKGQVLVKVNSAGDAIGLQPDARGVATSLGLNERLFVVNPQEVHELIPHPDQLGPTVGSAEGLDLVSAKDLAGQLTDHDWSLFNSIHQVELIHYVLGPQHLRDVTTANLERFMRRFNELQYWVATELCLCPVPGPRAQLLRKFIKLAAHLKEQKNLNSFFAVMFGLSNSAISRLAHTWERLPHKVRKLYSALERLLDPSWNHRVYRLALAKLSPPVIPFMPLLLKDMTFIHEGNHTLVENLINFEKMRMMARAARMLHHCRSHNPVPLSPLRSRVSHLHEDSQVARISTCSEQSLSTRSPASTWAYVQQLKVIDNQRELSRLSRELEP
In short: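 Nucleotide exchange uses 100 nM EPAC1, 250 nM RAP1B-BODIPY-GDP and 50 uM GDP, with compounds in a concentration-titration series. After 5 min at room temperature, fluorescence (480 nm ex/540 nm em) is read every 5 min for 30 min. Data are normalized to control ATA and DMSO.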

[14] = target: Rap guanine nucleotide exchange factor 3 (Homo sapiens) (UniProt O95398); assay: Confirmatory qHTS for agonist of cAMP-regulated guanine nucleotide exchange factor 3 (EPAC1) (AID 1645881);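 also: EPAC1 catalysed release of BODIPY-GDP from Rap1B seen as fluorescence loss; 100% = effect of cAMP agonist control; nearly all actives have a fitted effect of over 75% in size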
[15] = target: Rap guanine nucleotide exchange factor 4 (Homo sapiens) (UniProt Q8WZA2); assay: Confirmatory qHTS for agonist of cAMP-regulated guanine nucleotide exchange factor 4 (EPAC2) (AID 1645884);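 also: nucleotide exchange releases bodipy-GDP from Rap1 and this lowers its fluorescence; % is scaled to controls: 0 for no effect and ±100 for the full control effect; nearly all actives have a fitted effect of over 65% in size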
Sequence of Rap guanine nucleotide exchange factor 4 (Homo sapiens) (Q8WZA2 whole entry, looked up): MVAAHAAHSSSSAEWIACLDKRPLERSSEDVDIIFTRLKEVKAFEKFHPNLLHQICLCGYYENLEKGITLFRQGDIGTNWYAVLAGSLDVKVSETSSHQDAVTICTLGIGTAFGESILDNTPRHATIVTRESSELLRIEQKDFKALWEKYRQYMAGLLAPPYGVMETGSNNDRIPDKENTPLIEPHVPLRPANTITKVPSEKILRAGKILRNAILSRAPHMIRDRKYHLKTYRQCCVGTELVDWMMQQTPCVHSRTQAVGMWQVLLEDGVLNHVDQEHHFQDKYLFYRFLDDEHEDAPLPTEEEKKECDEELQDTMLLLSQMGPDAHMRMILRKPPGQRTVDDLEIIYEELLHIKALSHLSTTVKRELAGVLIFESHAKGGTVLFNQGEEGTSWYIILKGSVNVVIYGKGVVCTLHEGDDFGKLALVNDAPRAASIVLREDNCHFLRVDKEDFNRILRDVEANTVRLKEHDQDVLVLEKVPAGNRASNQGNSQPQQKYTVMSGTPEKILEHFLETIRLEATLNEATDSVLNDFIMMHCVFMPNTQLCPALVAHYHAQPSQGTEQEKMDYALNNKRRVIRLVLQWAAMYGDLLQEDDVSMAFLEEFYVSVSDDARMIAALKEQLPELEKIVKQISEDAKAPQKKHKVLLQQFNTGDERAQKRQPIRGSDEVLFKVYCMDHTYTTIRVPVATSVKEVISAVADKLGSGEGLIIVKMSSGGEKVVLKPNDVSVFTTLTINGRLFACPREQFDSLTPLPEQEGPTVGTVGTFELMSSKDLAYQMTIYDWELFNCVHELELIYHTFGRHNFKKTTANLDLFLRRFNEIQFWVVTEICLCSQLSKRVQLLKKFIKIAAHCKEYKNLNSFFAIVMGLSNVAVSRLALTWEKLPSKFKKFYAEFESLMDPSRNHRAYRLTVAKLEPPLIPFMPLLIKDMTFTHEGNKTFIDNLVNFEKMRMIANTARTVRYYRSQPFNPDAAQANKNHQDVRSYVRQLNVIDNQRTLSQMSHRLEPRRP

[16] = target: Rap guanine nucleotide exchange factor 4 (Homo sapiens) (UniProt Q8WZA2); assay: Confirmatory qHTS for antagonist of cAMP-regulated guanine nucleotide exchange factor 4 (EPAC2) (AID 1645885); also: nearly all actives have a fitted effect of over 25% in size; also: potency is read from the fitted curve at half-maximal effect
[17] = target: Cytochrome P450 3A4 (Homo sapiens) (UniProt P08684); assay: qHTS Assay for Activators of Cytochrome P450 3A4 (AID 885); also: nearly all actives have a fitted effect of over 65% in size
In short: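 20nM CYP3A4 + 25uM Luciferin-PPXE (=KM), 200mM KPO4; cpd 10 min RT; NADPH regen, 60 min RT; stop w/ detection buffer, 20 min; luminescence. Normalized to 57 uM ketoconazole.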

[18] = target: Dual specificity protein kinase CLK4 (Homo sapiens) (UniProt Q9HAZ1); assay: qHTS Assay for Inhibitors of CDC-like Kinase 4 (Kinase-Glo Assay) (AID 1770); also: nearly all actives have a fitted effect of over 65% in size; also: potency is read from the fitted curve at half-maximal effect
Sequence of Dual specificity protein kinase CLK4 (Homo sapiens) (Q9HAZ1 whole entry, looked up): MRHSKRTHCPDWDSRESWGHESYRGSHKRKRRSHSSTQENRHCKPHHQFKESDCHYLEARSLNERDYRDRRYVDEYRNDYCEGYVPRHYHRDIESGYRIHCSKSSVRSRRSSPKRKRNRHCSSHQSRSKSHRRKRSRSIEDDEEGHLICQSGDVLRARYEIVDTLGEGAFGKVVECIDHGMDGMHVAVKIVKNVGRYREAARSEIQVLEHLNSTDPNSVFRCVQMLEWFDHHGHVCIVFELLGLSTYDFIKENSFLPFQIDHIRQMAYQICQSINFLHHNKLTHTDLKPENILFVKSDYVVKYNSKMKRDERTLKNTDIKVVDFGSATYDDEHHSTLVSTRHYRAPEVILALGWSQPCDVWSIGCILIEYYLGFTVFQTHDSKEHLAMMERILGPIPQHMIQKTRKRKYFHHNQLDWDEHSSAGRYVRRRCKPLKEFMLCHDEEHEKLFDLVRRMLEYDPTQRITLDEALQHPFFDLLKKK
In short: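 Clk4 25 nM, RS peptide 100 uM, ATP 1 uM, pH 7.5 Tris, 10 mM MgCl2, 2.5 mM DTT; 4.5 h RT; ATP depletion read by Kinase-Glo luminescence.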

[19] = target: Dual specificity protein kinase CLK4 (Homo sapiens) (UniProt Q9HAZ1); assay: qHTS Assay for Inhibitors of CDC-like Kinase 4 (ADP-Glo Assay) (AID 1771); also: nearly all actives have a fitted effect of over 70% in size; also: potency is read from the fitted curve at half-maximal effect
In short: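 Clk4 (25 nM) was incubated 1 hr at room temperature with 100 uM RS repeat peptide and 1 uM ATP in buffer with 2 mM MgCl2, 0.5 mM EGTA, 2.5 mM DTT. ADP formed was quantified by ADP-Glo luminescence.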

[20] = target: Dual specificity protein kinase CLK4 (Homo sapiens) (UniProt Q9HAZ1); assay: qHTS Assay for Inhibitors of CDC-like Kinase 4 (ADP-FP Assay) (AID 1795);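 also: recombinant human CLK4 phosphorylating RS repeat peptide at 1 µM ATP; % is scaled to controls: 0 for no effect and ±100 for the full control effect; nearly all actives have a fitted effect of over 60% in size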
In short: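 Kinase activity was followed as ADP output, converted from fluorescence polarization with a calibration curve. Reactions ran one hour at low ATP (1 uM) with RS peptide substrate.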

[21] = measured here: cell count channel max response
[22] = measured here: lipid channel max response

CCCCCCCCCCCCCC(=O)O[C@H](CC(=O)O)C[N+](C)(C)C
inactive: Potency [1] | Potency [2] > 46 µM | Potency [3] > 46 µM | Potency [4] | Potency [5] | activity change, negative = inhibition [6] 3.49% | outcome [8]
active: Potency [7] 79.4 µM
-5.36%: max response [6, 21]
-2.97%: max response [6, 22]

COc1cccc(Nc2ncc3nc(-c4cc(F)cc(F)c4)c(=O)n(C4CC4)c3n2)c1
inactive: Potency [9] > 11.4 µM | activity change, negative = inhibition [10] -13.3% | activity change, negative = inhibition [11] -29.9% | activity, negative = inhibition [12] -7.32% | Potency [2] > 9.22 µM | Potency [3] > 46 µM | Potency [4] | Potency [5] | outcome [8] | Potency [13] | Potency [14] | Potency [15] | Potency [16]
active: Potency [1] 6.31 µM

Cc1ccccc1-c1nc(N(C)Cc2ccco2)c2ccccc2n1
active: Potency [1] 1.58 µM | Potency [18] 20 µM | Potency [19] 28.2 µM | Potency [7] 28.2 µM | Potency [16] 35 µM
inactive: Potency [9] > 11.4 µM | activity change, negative = inhibition [10] 13.9% | activity change, negative = inhibition [11] -24% | activity, negative = inhibition [12] -5.08% | Potency [2] > 46 µM | Potency [3] > 46 µM | Potency [4] | Potency [17] | Potency [20] | outcome [8] | Potency [13] | Potency [14] | Potency [15]

N#CCCn1c(=O)c(-c2cccs2)nc2cnc(N3CCOCC3)nc21
inactive: Potency [9] > 11.4 µM | activity change, negative = inhibition [10] 3.31% | activity change, negative = inhibition [11] -28.6% | activity, negative = inhibition [12] 17.9% | Potency [2] > 9.22 µM | Potency [3] > 46 µM | Potency [4] | Potency [5] | Potency [18] | Potency [19] | Potency [20] | outcome [8] | Potency [13] | Potency [14] | Potency [15] | Potency [16]

COc1cccc(-c2ccc3ncnc(NCc4ccccc4OC)c3c2)c1
inactive: Potency [2] > 46 µM | Potency [3] > 46 µM | Potency [4] | Potency [5] | activity change, negative = inhibition [6] 5.94% | Potency [7] | outcome [8]
-19.3%: max response [6, 21]
-13.1%: max response [6, 22]

O=c1c(-c2ccc(Cl)cc2)nc2cncnc2n1Cc1ccccc1Cl
inactive: Potency [9] > 11.4 µM | activity change, negative = inhibition [10] 8.01% | activity change, negative = inhibition [11] -29.5% | activity, negative = inhibition [12] 13% | Potency [2] > 9.22 µM | Potency [3] > 46 µM | Potency [4] | Potency [5] | Potency [17] | outcome [8] | Potency [13] | Potency [14] | Potency [15] | Potency [16]
active: Potency [1] 1.26 µM
